Experimental findings from PubChem BioAssay AID588335 (The Scripps Research Institute Molecular Screening Center, 2011) are described below.

Each structure is given as a SMILES string. The campaign covered roughly 360,000 compounds. About 4,500 (1.2%) were called active. Many of the other results were omitted from the sample, so actives are more common in it than they were. Unmarked numbers belong to inactive results. No stated cut-off is given here; in the data, active means inhibition above about 30%; inactive means the rest.

The assay can be described thus: GDH-TPI coupling enzyme inhibitors, primary screen, artefact control for M. tuberculosis FBA inhibitor project, biochemical, absorbance, full deck (AID 588335).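 Further: 0% = DMSO wells and 100% = wells lacking the enzyme.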 Conditions: GDH-TPI coupled enzyme counterscreen, NADH absorbance; at 4.8 µM; hits give high values. (In general: Counterscreens check selectivity or assay interference.)
Consider `Cn1c(=O)c2c(nc(N3CCCCCC3)n2CC(O)COc2ccc(Cl)cc2)n(C)c1=O` (centres undefined), for which the inhibition is 3.88%.
With `Cc1ccc(-c2cc(C(=O)N/N=C/C=C/c3ccccc3)n[nH]2)o1`, the inhibition is 36.6% (active).
The figure for `O=C(CNC(=O)Cc1ccccc1)NCC(=O)OCC(=O)c1ccccc1Cl` is 4.58%.
With `CCc1ccc(-c2cc3c(=O)n(CC(=O)NCCCN4CCN(Cc5ccccc5)CC4)nc(C)n3n2)cc1` the figure was 5.56%; with `CC1(C)C[C@H]2C3=CCC4[C@@]5(C)CC[C@H](O)[C@](C)(CO)C5CC[C@@]4(C)[C@]3(C)C[C@@H](O)[C@@]2(CO)[C@@H](O)[C@@H]1O` (some centres undefined), 8.82%; with `O=C1Nc2ccc([N+](=O)[O-])cc2C1=Nc1cccc(CO)c1`, 15.1%.
The figure for `CCCCSc1[nH]c(=O)c(C(=O)OCC)cc1C#N` is 36.1% (active); for `CC(=O)C1=C(C)NC2=C(C(=O)CC(C)(C)C2)C1C` (centres undefined) it is 0.31%.
`C/C(=N\NC(=O)c1ccc(NS(=O)(=O)c2cccs2)cc1)c1ccc2ccccc2c1`: the inhibition is 32.1% (active).
The figure for `CCOc1cc(/C=N/NC(=O)CN2CCCCC2)ccc1O` is 21.8%.
Take `NC(=O)c1nsc(C(=O)N(CCCN2CCOCC2)C(C(=O)NC2CCCCC2)c2ccc(Cl)cc2)c1N` (centres undefined): the inhibition is 3.02%.
With `Cc1ccccc1Nc1scc(-c2ccc(Br)cc2)[n+]1-c1ccccc1C` the figure was -1.89%; with `COc1ccccc1/C=C1\SC(=O)N(CCC(=O)N(C)C2CCS(=O)(=O)C2)C1=O` (centres undefined), 26.5%; with `COc1ccccc1NC(=O)CSc1nc2sc3c(c2c(=O)n1-c1ccccc1)CCN(C)C3`, 33.1% (active).
With `COc1ccc(CCNS(=O)(=O)c2cc3c(cc2C)NC(=O)CO3)cc1OC` the figure was -4.31%; with `CCCCOc1ccc(C(=O)N/C(=C/C=C/c2ccccc2)C(=O)N2CCOCC2)cc1`, 20.1%.
With `COc1cc(-c2n[nH]c(=S)n2Cc2ccccc2)cc(OC)c1OC`, the inhibition is 3.29%.
With `Cc1cccc(OCC(=O)NCCNC(=O)c2cccnc2)c1` the figure was -7.55%; with `Cc1ccc(-n2ncc3c2CC(C)(C)CC3NC(=O)Cc2c(C)noc2C)cc1` (centres undefined), 2.41%.
With `CCOC(=O)c1c(NC(=S)NC(=O)/C=C/c2cccs2)sc(C)c1C` the figure was -3.37%.
As to `COc1cccc(CNC(=O)COc2cc(O)c3c(c2)OC(C)(C)CC3=O)c1`, the inhibition is 0%.
The figure for `NC(N)=NCCCc1cn(CC(=O)N2CCNCC2)nn1` is 1.79%.
The figure for `CC(C)c1cc(C(=O)N/N=C/C(Br)=C/c2ccccc2)n[nH]1` is 36.9% (active); for `CCOC(=O)N1CCN(C(=O)c2ccc3nc4cc(Cl)ccc4c(=O)n3c2)CC1` it is -6.67%.
The figure for `CCOC(=O)C(Sc1ncc(C#N)c(N)n1)C(C)C` (centres undefined) is 5.66%.
Regarding `COc1cccc(/C=C/C(=O)Nc2ccc3c(c2)OCCO3)c1`, the inhibition was 9.4%.
The figure for `Cc1noc(COc2ccccc2OCc2onc(C)c2Cl)c1Cl` is -5.03%; for `COc1c(O)cc2oc(-c3ccc(O)c(O)c3)cc(=O)c2c1O` it is 22%.
The figure for `COc1ccc2nc(NC(=O)c3ccc(Br)s3)sc2c1` is 32.7% (active).
As to `Cn1ccc(=Nc2ccc(NC(=O)c3ccc(N=c4ccn(C)c5ccc([N+](=O)[O-])cc45)cc3)cc2)cc1`, the inhibition is 13.7%.
For the compound `COC(=O)C(C(=O)Nc1cccc(Cl)c1C)C1CCCC1` (centres undefined), the inhibition is 2.59%.
In the case of `COc1ccc(-c2cc(=O)c3c(O)cc(O[C@@H]4O[C@H](CO[C@@H]5O[C@@H](C)[C@H](O)[C@@H](O)[C@H]5O)[C@@H](O)[C@H](O)[C@H]4O)cc3o2)cc1O`, the inhibition is 37.8% (active).
The figure for `COc1ccc(C(N)c2csc(NC(=O)Nc3cccc(C(F)(F)F)c3)n2)cc1` (centres undefined) is -1.33%; for `CCCc1ccc(C(O)c2ncc(-c3cccc(OC)c3)[nH]2)cc1` (centres undefined) it is -5.36%; for `COc1ccc(/C=N/OCc2ccccc2C#N)c(OC)c1` it is -3.57%.
Regarding `Nc1cc(C(=O)N2CCN(c3ccccc3Cl)CC2)ccc1N1CC2CC(C1)c1cccc(=O)n1C2` (centres undefined), the inhibition was 8.04%.
For the compound `CC(OC(=O)CNS(=O)(=O)/C=C/c1ccccc1)C(=O)Nc1ccc(S(=O)(=O)N2CCCC2)cc1` (centres undefined), the inhibition is -3.69%.
The figure for `Cc1cc(=O)[nH]c(N/N=C/c2ccc3c(c2)OCCO3)n1` is 46.9% (active); for `O=C(CN1C(=O)/C(=C/c2ccccc2F)Sc2ccccc21)NCc1cccnc1` it is 12.4%; for `COc1cccc(-n2c(SCC(=O)NC3CCCCC3)nc3n[nH]c(C)c3c2=N)c1` it is 0.37%.
The figure for `O=C1CC(C(=O)O)NC(=S)N1` (centres undefined) is -5.96%; for `Oc1ccc(C2Nc3cccc4cccc(c34)N2)cc1` it is 32.9% (active); for `CCOC(=O)c1sc(N(Cc2ccccc2)C(=O)CN2C(=O)CN(C)C2=O)nc1C` it is -10.6%.
With `CCO[C@@H]1OC(C(N)=O)=C[C@H](c2ccc(Br)cc2)[C@H]1CCCO` the figure was -4.48%; with `CCN(CC(=O)NC(C)C)C(=O)c1cc(S(=O)(=O)N2CCCCC2)ccc1N1CCCCC1`, 2.16%; with `Cc1cc2nc(-c3ccc(NC(=O)c4cccnc4)cc3)oc2cc1C`, 34.4% (active).
As for `CCCn1c(C(=O)c2ccccc2OC)nc2ccccc21`, the inhibition is 8.57%.
`Cc1cc(N(C)C)cc(C)[n+]1[O-]`: the inhibition was -1.57%.
With `O=C(O)CC(c1ccccc1F)N1Cc2ccccc2C1=O` (centres undefined) the figure was -3.95%; with `CC(=O)c1ccc(OCCCC(=O)Nc2ccc(C)c(S(=O)(=O)N3CCOCC3)c2)cc1`, 7.22%.
With `COc1ccc(CN2CCCC(C(=O)N3CCCCC3)C2)cc1` (centres undefined) the figure was 4.14%; with `CCN(CC)c1ccc(NC(=O)CCc2nnc3ccc(N4CCCCC4)nn23)c(C)c1`, 13.9%; with `CCc1nc2cccnc2n1-c1ccc(C(=O)O)cc1`, 0.86%.
Turning to `CCn1cc(/C=C(\NC(=O)c2ccc(C)cc2)C(=O)NCCN2CCOCC2)c2ccccc21`, the inhibition was 40.6% (active).
In the case of `CC(C)NC(=O)C(c1ccc(F)cc1)N(C(=O)CCC(=O)Nc1ccccn1)c1ccccc1F` (centres undefined), the inhibition is 3.77%.
The figure for `COc1ccc(S(=O)(=O)N2CCCC2CNC(=O)C(=O)NC2CC2)cc1` (centres undefined) is -18%.
With `CC(=O)C1=C(O)C(=O)N(c2ccc(S(N)(=O)=O)cc2)C1c1ccccc1F` (centres undefined), the inhibition was 32.2% (active).
Turning to `CCN(CC)CC(=O)Nc1nn(-c2ccccc2)nc1C(N)=O`, the inhibition is -4.59%.
The figure for `O=C(NCc1cccnc1)c1cc(C2CCCN(C(=O)CCCc3ccccc3)C2)on1` (centres undefined) is -5.31%; for `CN(C)c1ccc(Nc2c3c4c(cccc4n(C)c2=O)C(=O)c2ccccc2-3)cc1` it is 5.68%; for `Cn1c(NC(=O)c2ccccc2)nc2ccccc21` it is 41.4% (active).
The figure for `CC(C)OC(=O)c1ccc(COc2ccc3ccc(=O)oc3c2)o1` is 6.9%; for `CC(C)c1cc(C(=O)O)n[nH]1` it is 8.57%.
With `O=C1NC(c2ccccc2)CCC1(Cl)Cl` (centres undefined) the figure was 3.97%; with `COc1ccc(C2=NS(=O)(=O)N(C)C(C(=O)NC(C)c3ccccc3)=C2)cc1` (centres undefined), 23.1%.
`O=C(N/N=C/c1cc(Br)c(O)c([N+](=O)[O-])c1)C(O)(c1ccccc1)c1ccccc1`: the inhibition was 79.3% (active).
With `COc1ccc(CCNC(=O)COC(=O)Cc2cccc(F)c2)cc1` the figure was -8.97%.
`CCOc1ccc2[nH]c(C(=O)N/N=C/c3cccc(OC)c3OC)cc2c1`: the inhibition is 42.1% (active).
With `Cc1ccc(N2CCN(S(=O)(=O)N(C)C)CC2)cc1Cl` the figure was 8.64%.
With `CC1(C)Cc2ccccc2-c2nnc(-c3cccc(O)c3)n21` the figure was 3.02%.
The figure for `Cc1ccc2c(O)c(Cc3ccccc3)c(=O)[nH]c2n1` is 12.7%; for `O=C(COC(=O)CCC(=O)c1cccs1)NCc1ccco1` it is 5.96%; for `CCCCc1ccc(S(N)(=O)=O)cc1` it is 1.6%.
Take `CCC1Sc2ccc(S(=O)(=O)CCC(=O)NCc3cccs3)cc2NC1=O` (centres undefined): the inhibition is 10%.
With `C=CCNC(=S)/N=c1/ccccn1Cc1ccccc1` the figure was 33.6% (active); with `Cc1cc(Br)ccc1NC(=S)NC1CCCC1`, 13.7%.
`COc1cccc(-c2sc3ccc(OC)cc3c2-c2ccc(OCCN3CCCCC3)cc2)c1`: the inhibition was 0.91%.
The figure for `Cc1cc(-c2n[nH]c(=S)n2/N=C/C(Br)=C/c2ccccc2)n[nH]1` is 7.17%.
The figure for `O=C(Nc1ccc2c(c1)nc1n2CCCCC1)c1cc(S(=O)(=O)N2CCOCC2)ccc1Cl` is -14.1%.
Turning to `O=C(NCc1ccncc1)C(=O)NCC1OCCN1S(=O)(=O)c1ccc(Br)cc1` (centres undefined), the inhibition is 3.11%.
In the case of `CC1CCC2(CC1)NC(=O)N(Cc1nnc(-c3cccs3)o1)C2=O` (centres undefined), the inhibition was -10.1%.
Take `CCN(C(=O)Nc1cccc2ccccc12)c1ccccc1`: the inhibition is 3.9%.
With `CCCn1c(=S)[nH]c2ccc(C(F)(F)F)cc21` the figure was 2.44%.
The figure for `Cc1nnc(NC(=O)CCC(=O)N2CCC(C)CC2)s1` is -8.68%; for `CCc1nn(CC(=O)N2CCN(c3cc(C)ccc3C)CC2)c(=O)c2cc3occc3n12` it is 3.06%; for `O=c1c2ccccc2[nH]c(=S)n1-c1cccc(Cl)c1` it is 9.09%.
The figure for `Cc1noc(C)c1CSc1nc2cc(S(=O)(=O)N3CCOCC3)ccc2o1` is 0%; for `O=C(Nc1ccc(C(=O)O)cc1)/C(=C\c1ccccc1)NC(=O)c1ccc(Br)cc1` it is -8.77%.
For `Cc1nc(-c2ccc(Cl)cc2)sc1C(=O)CBr`, the inhibition was 22.6%.
The figure for `CC(=O)c1ccc(N2CCN(C(=O)C3CCN(S(=O)(=O)c4ccc5c(c4)CC(C)N5C(=O)C4CC4)CC3)CC2)cc1` (centres undefined) is 23.5%; for `CN1CCN(CCNC(=O)Nc2ccccc2[N+](=O)[O-])CC1` it is 1.97%; for `COc1ccc2c3c(c(=O)oc2c1OCC(=O)C(C)(C)C)CCCC3` it is -0.64%.
Regarding `O=C(NCCN1CCN(Cc2ccccc2)CC1)c1cc2c(=O)[nH]c3ccccc3c2s1`, the inhibition is 24.2%.
With `CC1CCN(C(=O)Cn2cc(C(=O)c3ccco3)c3ccccc32)CC1` the figure was 21.1%.

As a reminder, the inhibition is the change of the read-out against control, counted positive when it falls.
